Source: PubChem BioAssay
The source made the active and inactive calls. Unless noted, no rule for the calls is given here.

Experiments:
[1] = compounds binding Alexa647 anti-His antibody – biochemical, small-molecule microarray, 635 nm fluorescence, artefact control for SMM control protein annotation, primary screen (AID 1128); settings: higher = more signal;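 also: score merges feature fluorescence with signal-to-noise for each printed compound spot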
[2] = system: Human papillomavirus type 1a E7 protein (residues 1-88); assay: HPV1a E7 small-molecule binders, primary screen, biochemical, small-molecule microarray, residues 1-88, 635 nm (AID 1129); settings: small-molecule microarray binding, fluorescence 635 nm; higher = more signal
[3] = biological target: Focal adhesion kinase 1 (Homo sapiens) (UniProt Q05397); assay: PTK2 protein binding on printed compound slides – biochemical, small-molecule microarray, 635/667 nm fluorescence, BSA, DTT, primary screen (AID 1130); settings: 635 nm fluorescence, higher = more signal;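 also: composite of spot emission at 667 nm and signal to noise over triplicate slides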
Sequence of Focal adhesion kinase 1 (Homo sapiens) (Q05397 whole entry, looked up): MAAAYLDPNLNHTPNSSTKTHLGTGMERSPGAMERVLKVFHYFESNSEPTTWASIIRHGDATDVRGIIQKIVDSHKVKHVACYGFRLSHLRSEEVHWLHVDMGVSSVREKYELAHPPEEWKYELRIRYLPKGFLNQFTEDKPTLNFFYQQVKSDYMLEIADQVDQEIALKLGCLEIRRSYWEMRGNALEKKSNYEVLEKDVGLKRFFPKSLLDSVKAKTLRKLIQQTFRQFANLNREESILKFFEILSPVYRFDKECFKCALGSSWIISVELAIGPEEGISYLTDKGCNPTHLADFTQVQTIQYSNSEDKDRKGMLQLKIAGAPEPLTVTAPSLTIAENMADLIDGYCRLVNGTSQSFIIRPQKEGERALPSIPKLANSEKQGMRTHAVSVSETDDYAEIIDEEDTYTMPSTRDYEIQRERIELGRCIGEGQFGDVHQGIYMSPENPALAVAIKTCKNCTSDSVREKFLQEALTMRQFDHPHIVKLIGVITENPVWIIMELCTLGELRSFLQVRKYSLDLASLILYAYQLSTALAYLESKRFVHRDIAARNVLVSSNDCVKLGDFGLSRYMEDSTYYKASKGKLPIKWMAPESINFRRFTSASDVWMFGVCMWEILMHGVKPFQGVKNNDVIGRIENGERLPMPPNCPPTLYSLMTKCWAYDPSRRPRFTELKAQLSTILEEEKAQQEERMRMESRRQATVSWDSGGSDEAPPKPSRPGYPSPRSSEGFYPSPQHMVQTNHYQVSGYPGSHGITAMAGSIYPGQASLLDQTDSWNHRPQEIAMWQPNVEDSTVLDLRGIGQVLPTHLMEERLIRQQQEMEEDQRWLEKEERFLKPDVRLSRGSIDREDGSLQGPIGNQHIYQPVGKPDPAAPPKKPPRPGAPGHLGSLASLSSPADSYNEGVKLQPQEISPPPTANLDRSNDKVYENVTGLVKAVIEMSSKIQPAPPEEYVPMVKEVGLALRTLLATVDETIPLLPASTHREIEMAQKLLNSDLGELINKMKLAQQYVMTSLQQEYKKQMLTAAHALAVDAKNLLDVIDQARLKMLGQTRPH

[4] = system: Fibrinogen (Alexa647-labelled); assay: Alexa647-fibrinogen binding to printed small molecules – biochemical, small-molecule microarray, 635/667 nm fluorescence, artefact control for SMM control-protein annotation, profiling panel (AID 1131); settings: fibrinogen-A647 binding fluorescence, higher = more signal;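 also: z-score merges 667 nm fluorescence with per-spot signal-to-noise over triplicate slides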
[5] = biological target: Follistatin (Homo sapiens) (UniProt P19883); assay: FST protein binding to printed compounds – biochemical, small-molecule microarray, 635/667 nm fluorescence, primary screen (AID 1132); settings: 635 nm fluorescence, higher = more signal
Sequence of Follistatin (Homo sapiens) (P19883 whole entry, looked up): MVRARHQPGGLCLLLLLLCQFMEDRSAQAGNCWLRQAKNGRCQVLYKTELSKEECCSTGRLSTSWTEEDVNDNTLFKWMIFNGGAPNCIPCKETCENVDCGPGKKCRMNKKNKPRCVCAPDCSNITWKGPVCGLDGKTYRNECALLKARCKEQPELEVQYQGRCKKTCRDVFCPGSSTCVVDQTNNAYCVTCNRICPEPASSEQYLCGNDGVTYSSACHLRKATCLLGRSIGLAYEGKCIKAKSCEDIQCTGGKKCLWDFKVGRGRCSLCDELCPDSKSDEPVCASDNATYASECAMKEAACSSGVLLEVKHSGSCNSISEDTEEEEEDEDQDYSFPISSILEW

[6] = biological target: Fibroblast growth factor 2 (Homo sapiens) (UniProt P09038); assay: basic fibroblast growth factor binding to printed compounds – biochemical, small-molecule microarray, 635/667 nm fluorescence, primary screen (AID 1133); settings: FGF2, fluorescence 635/667, higher = more signal
Sequence of Fibroblast growth factor 2 (Homo sapiens) (P09038 whole entry, looked up): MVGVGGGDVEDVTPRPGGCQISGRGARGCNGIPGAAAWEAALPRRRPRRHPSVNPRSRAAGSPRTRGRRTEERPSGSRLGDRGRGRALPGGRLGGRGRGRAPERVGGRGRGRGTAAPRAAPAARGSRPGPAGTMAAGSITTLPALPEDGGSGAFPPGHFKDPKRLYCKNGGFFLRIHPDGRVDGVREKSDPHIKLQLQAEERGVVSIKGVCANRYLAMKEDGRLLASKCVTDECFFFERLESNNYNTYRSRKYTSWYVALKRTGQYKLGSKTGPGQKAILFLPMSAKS

[7] = JC-1 mitochondrial potential readout, lung cancer cells – cell-based, A549, JC-1 fluorescence, basal, 24 h, 100 nL, profiling panel (AID 1138); settings: higher = more signal;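 also: A549 lung adenocarcinoma cells under basal conditions with no added stimulus; test concentration not given here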
[8] = system: Lefty1; assay: Lefty1 protein binding to printed compounds – biochemical, small-molecule microarray, 635/667 nm fluorescence, primary screen (AID 1139); settings: fluorescence 635/667, higher = more signal
[9] = system: wheat germ agglutinin (Triticum aestivum), Alexa647-labelled; assay: Alexa647-WGA lectin binding to printed small molecules – biochemical, small-molecule microarray, 635/667 nm fluorescence, artefact control for SMM control-protein annotation, profiling panel (AID 1140); settings: WGA-A647 binding, 635 nm fluorescence, higher = more signal;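 also: score merges 667 nm feature emission with signal to noise over triplicate slides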
[10] = biological target: Luciferin 4-monooxygenase (Photinus pyralis) (UniProt P08659); assay: inhibition of purified Photinus pyralis luciferase – biochemical, luminescence, purified enzyme, 2006 set, primary screen (AID 1141); settings: purified firefly luciferase, SteadyGlo luminescence, 30 min; higher = more signal, called active from +8 up or from −8 down;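 also: cell-free assay with purified firefly luciferase at 100 ng per well in PBS; test concentration not given here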
Sequence of Luciferin 4-monooxygenase (Photinus pyralis) (P08659 whole entry, looked up): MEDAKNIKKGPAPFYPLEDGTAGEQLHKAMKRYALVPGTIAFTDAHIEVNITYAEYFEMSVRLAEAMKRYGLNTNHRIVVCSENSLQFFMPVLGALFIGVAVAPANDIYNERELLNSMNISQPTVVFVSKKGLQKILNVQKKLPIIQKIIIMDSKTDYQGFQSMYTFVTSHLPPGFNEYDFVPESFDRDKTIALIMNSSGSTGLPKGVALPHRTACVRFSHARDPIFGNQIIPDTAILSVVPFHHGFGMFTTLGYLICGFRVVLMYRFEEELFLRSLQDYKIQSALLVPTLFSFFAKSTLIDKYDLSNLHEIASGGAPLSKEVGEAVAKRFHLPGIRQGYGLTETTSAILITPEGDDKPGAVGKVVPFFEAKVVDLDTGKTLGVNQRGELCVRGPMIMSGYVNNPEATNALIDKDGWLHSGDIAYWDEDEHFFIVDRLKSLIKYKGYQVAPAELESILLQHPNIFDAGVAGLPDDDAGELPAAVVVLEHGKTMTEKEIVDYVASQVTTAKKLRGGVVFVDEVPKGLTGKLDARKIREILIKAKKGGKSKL

[11] = system: Wnt5a (protein binding on small-molecule microarray); assay: small molecules binding Wnt5a protein – biophysical, small-molecule microarray, 635/667 nm fluorescence, primary screen (AID 1142); settings: 635 nm fluorescence, higher = more signal;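 also: fluorescence read at 667 nm with signal to noise per printed feature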
[12] = ATP-based viability of Huh7 replicon cells – cell-based, CellTiter-Glo luminescence, basal, 48 h, cytotoxicity control for HCV replication inhibitor project, primary screen (AID 1143); settings: higher = more signal, called active from +8 up or from −8 down;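 also: Huh7 hepatoma cells carrying a hepatitis C replication reporter with no stimulus; test concentration not given here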
[13] = Pseudomonas biofilm growth suppression – PAO1 strain, BacTiter-Glo luminescence, LB-PBS, primary screen (AID 1144); settings: P. aeruginosa PAO1 biofilm, 12 h, higher = more signal
[14] = basal CRE-LacZ reporter activity in PC12 – cell-based, unstimulated, primary screen (AID 1145); settings: no forskolin, luminescence, 4.5 h, higher = more signal, called active from +8 up or from −8 down
[15] = forskolin-driven CRE-LacZ activity in PC12 – cell-based, CRE-LacZ reporter, forskolin-stimulated, primary screen (AID 1146); settings: luminescence, 4.5 h, higher = more signal, called active from +8 up or from −8 down;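 also: PC12 cells with 6xCRE LacZ reporter stimulated by forskolin 10 µM; beta-galactosidase reporter signal reflecting CREB driven transcription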
[16] = biological target: Streptavidin (Streptomyces avidinii) (UniProt P22629); assay: compounds binding control protein streptavidin – biophysical, small-molecule microarray, 635/667 nm fluorescence, artefact control for SMM compound annotation, primary screen (AID 1147); settings: higher = more signal;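 also: signal reflects streptavidin binding to arrayed compounds as a control protein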
Sequence of Streptavidin (Streptomyces avidinii) (P22629 whole entry, looked up): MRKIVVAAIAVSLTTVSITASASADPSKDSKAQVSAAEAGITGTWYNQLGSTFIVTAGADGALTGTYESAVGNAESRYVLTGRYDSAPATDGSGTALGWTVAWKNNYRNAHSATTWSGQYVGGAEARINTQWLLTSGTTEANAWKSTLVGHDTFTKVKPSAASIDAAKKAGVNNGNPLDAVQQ

[17] = probe aInhba binding on compound microarray – biochemical, small-molecule microarray, 635/667 nm fluorescence, primary screen (AID 1148); settings: higher = more signal;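 also: score merges 667nm spot fluorescence with signal-to-noise for antibody binding to printed compounds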
[18] = biological target: Torsin-1A (Homo sapiens) (UniProt O14656); assay: TOR1A wild-type binding on microarray – cell lysate, small-molecule microarray, lysate, 635/667 nm, primary screen (AID 1149); settings: COS7 hTOR1A-WT lysate, 635 nm fluorescence, higher = more signal
Sequence of Torsin-1A (Homo sapiens) (O14656 whole entry, looked up): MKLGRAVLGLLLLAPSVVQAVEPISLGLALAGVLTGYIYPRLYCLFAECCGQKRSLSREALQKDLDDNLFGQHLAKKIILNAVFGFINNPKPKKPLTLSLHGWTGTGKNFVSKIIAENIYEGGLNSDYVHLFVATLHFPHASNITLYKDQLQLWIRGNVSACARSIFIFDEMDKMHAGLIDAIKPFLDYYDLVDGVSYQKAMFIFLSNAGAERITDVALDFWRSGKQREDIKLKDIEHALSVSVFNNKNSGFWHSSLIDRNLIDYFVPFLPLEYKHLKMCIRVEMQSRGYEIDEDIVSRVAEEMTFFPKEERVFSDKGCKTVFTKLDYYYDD

[19] = biological target: Torsin-1A (Homo sapiens) (UniProt O14656); assay: torsin A mutant lysate binding on microarrays – cell lysate, small-molecule microarray, COS7 lysate, 635/667 nm fluorescence, primary screen (AID 1150); settings: COS7 hTOR1A mutant lysate, 635 nm fluorescence, higher = more signal;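 also: score pools 667 nm emission and signal to noise measuring lysate protein binding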
[20] = system: Sonic hedgehog protein (Shh); assay: Sonic hedgehog microarray binding compounds – biochemical, small-molecule microarray, 635/667 nm fluorescence, primary screen (AID 1151); settings: 635 nm fluorescence, higher = more signal;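 also: Shh protein binding to compounds spotted on small-molecule microarray slides; score combines spot fluorescence intensity with signal-to-noise across triplicate slides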

CN1C(=O)C2C=CC(C(O)c3ccc(Br)cc3)N(N(c3ccccc3)c3ccccc3)C2C1=O (stereo not given)
composite z-score [1]: 0.373
composite z-score [2]: 0.77
composite z-score [3]: 0.704
composite z-score [4]: 0.312
composite z-score [5]: 0.502
composite z-score [6]: -0.538
z-score [7]: 1.34
composite z-score [8]: -0.409
composite z-score [9]: 0.585
z-score [10]: -0.495 (inactive)
composite z-score [11]: -0.0158
z-score [12]: -0.776 (inactive)
z-score [13]: -1.19 (inactive)
z-score [14]: 1 (inactive)
z-score [15]: -0.342 (inactive)
composite z-score [16]: 1.04
composite z-score [17]: -0.0375
composite z-score [18]: 0.293
composite z-score [19]: -0.135
composite z-score [20]: -0.583

COc1ccc(O[C@H]2C=C[C@@H](c3ccccc3)O[C@@H]2COC(=O)CCC(C)=NO[C@H](C)c2cn([C@@H]3COC[C@H]3O)nn2)cc1
composite z-score [1]: 1
composite z-score [2]: 0.225
composite z-score [3]: 0.149
composite z-score [4]: 0.517
composite z-score [5]: 0.368
composite z-score [6]: 0.459
z-score [7]: -1.56
composite z-score [8]: 0.701
composite z-score [9]: -0.151
z-score [10]: 0.884 (inactive)
composite z-score [11]: 0.276
z-score [12]: -3.36 (inactive)
z-score [13]: -1.39 (inactive)
z-score [14]: 5.66 (inactive)
z-score [15]: 0.867 (inactive)
composite z-score [16]: 2.18
composite z-score [17]: -0.103
composite z-score [18]: 0.249
composite z-score [19]: 0.419
composite z-score [20]: 0.754

COCCOC(=O)N1C(=O)[C@@]2(c3cc(C#CC4(O)CCCCCC4)ccc31)[C@H](c1ccc(OCCO)cc1)N1[C@H](c3ccccc3)[C@H](c3ccccc3)OC(=O)[C@H]1[C@@H]2C(=O)NC[C@H](O)c1ccccc1
composite z-score [1]: 1.67
composite z-score [2]: 1.21
composite z-score [3]: 0.184
composite z-score [4]: 0.946
composite z-score [5]: 1.15
composite z-score [6]: 0.909
z-score [7]: -1.52
composite z-score [8]: 0.907
composite z-score [9]: 0.784
z-score [10]: -1.05 (inactive)
composite z-score [11]: 0.524
z-score [12]: -5.42 (inactive)
z-score [13]: -0.903 (inactive)
z-score [14]: -0.61 (inactive)
z-score [15]: 0.753 (inactive)
composite z-score [16]: 0.246
composite z-score [17]: 0.0658
composite z-score [18]: 0.225
composite z-score [19]: 0.514
composite z-score [20]: 1.23

COCCCNC(=O)[C@]1(CCC(=O)OC(C)(C)C)N=C(c2ccc(OCCCO)cc2)O[C@@H]1c1ccccc1N=[N+]=[N-]
composite z-score [1]: 1.96
composite z-score [2]: 1.23
composite z-score [3]: 0.688
composite z-score [4]: 1.03
composite z-score [5]: 1.28
composite z-score [6]: 0.894
z-score [7]: 0.6
composite z-score [8]: 0.735
composite z-score [9]: 0.778
z-score [10]: -12 (active)
composite z-score [11]: 0.951
z-score [12]: -1.41 (inactive)
z-score [13]: -1.67 (inactive)
z-score [14]: -0.482 (inactive)
z-score [15]: -0.478 (inactive)
composite z-score [16]: 1.45
composite z-score [17]: 0.283
composite z-score [18]: 1.54
composite z-score [19]: 1.1
composite z-score [20]: -0.2

O=C1O[C@@H](c2ccccc2)[C@@H](c2ccccc2)N2[C@@H](c3ccc(OCCO)cc3)[C@]3(C(=O)Nc4ccc(C#CCCO)cc43)[C@@H](C(=O)N3CCCCCCC3)[C@H]12
composite z-score [1]: 1.86
composite z-score [2]: 1.17
composite z-score [3]: 0.782
composite z-score [4]: 0.965
composite z-score [5]: 1.39
composite z-score [6]: 0.585
z-score [7]: -0.287
composite z-score [8]: 1.56
composite z-score [9]: 1.35
z-score [10]: -1.62 (inactive)
composite z-score [11]: 0.825
z-score [12]: -1.11 (inactive)
z-score [13]: -0.928 (inactive)
z-score [14]: -0.168 (inactive)
z-score [15]: 0.0629 (inactive)
composite z-score [16]: 2.31
composite z-score [17]: 1.75
composite z-score [18]: 0.782
composite z-score [19]: 1.31
composite z-score [20]: 1.59
